This note sets out measurements from PubChem BioAssay AID1578 (Sanford-Burnham Center for Chemical Genomics, 2009).

Molecules are shown by their SMILES. About 3,000 (1%) of roughly 290,000 compounds were called active. This is one part of a sample in which actives are shown more often than they occur. Rule as the data show it: active = inhibition mostly above about 36% (no sharp cut-off); inactive = mostly below about 34%.

This test in a line: NOD1 signaling inhibitors, primary screen, cell-based, luminescence, uHTS (AID 1578).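 Also: HEK-293T reporter cells stimulated with the NOD1 agonist gamma-tri-DAP.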 To be noted: NOD1-driven NF-kB luciferase reporter cells, at 4 µM, active compounds read high. (In general: In a reporter assay the amount or activity of a reporter protein is the signal.)
The term inhibition denotes the relative decrease from the control value, in per cent. `CCOC(=O)N1CCN(C(=O)c2ccc(CNS(=O)(=O)c3ccc(C)cc3)cc2)CC1`: the inhibition is -13.1% (inactive).

For `CCOc1cc(Br)c(Br)c(C=Nc2ccc(NC(C)=O)cc2)c1O`, the inhibition is 78% (active).

As for `COc1cccc2cc(-c3cc(=O)oc4cc(C)c(OCC(C)=O)cc34)oc12`, the inhibition is 71.3% (active).

On to `COc1ccc2cc(C(=O)/C=C/c3cc(OC)c(O)c(OC)c3)ccc2c1`, for which the inhibition was 62.6% (inactive).

Consider `Cc1ccc(OCC(=O)NNc2c3ccccc3nc3ccccc23)cc1`, for which the inhibition was 52.5% (inactive).

`Cc1cc(C)nc(Nc2cccc(Cl)c2)n1`: the inhibition is -14.1% (inactive).

On to `Cc1cc(NC(=O)CN(C)CCOc2ccccc2)ccc1Br`, for which the inhibition was 7.6% (inactive).

For `COc1ccc(/C=C2\N=C(SC)N(C)C2=O)cc1`, the inhibition is 3.7% (inactive).

As for `Cc1cc(NC(=O)CSc2cn(CCNC(=O)c3ccc(Cl)cc3)c3ccccc23)no1`, the inhibition was 75.9% (active).

For the compound `O=C(CSc1ncnc2c1oc1ccccc12)NCc1ccc(F)cc1`, the inhibition was 19.3% (inactive).

`Cc1ccc(N=Nc2c(N)[nH]n3c(=O)cc(C)nc23)cc1`: the inhibition was -20.5% (inactive).

As for `O=C(Nc1nc2ccccc2[nH]1)c1cc2ccccc2o1`, the inhibition was 73.5% (active).

As to `COc1ccc(NC(=O)CSc2ccc(-c3sc(C)nc3C)nn2)cc1OC`, the inhibition is -3.5% (inactive).

With `Cc1cc(C(=O)CSc2nnnn2-c2ccccc2)c(C)n1CCc1ccccc1`, the inhibition is -52.2% (inactive).

With `O=C(O)CCCN1C(=O)/C(=C/C=C/c2ccco2)SC1=S`, the inhibition is 23.3% (active).

Turning to `CN(C)C1(CN=Cc2cc(Cl)cc([N+](=O)[O-])c2O)CCCCC1`, the inhibition was -19% (inactive).

On to `CC1CCc2nc3ccccc3c(C(=O)OCC(=O)N(C)C3CCS(=O)(=O)C3)c2C1` (stereo unspecified), for which the inhibition is -19.9% (inactive).

Turning to `Cc1ccc(-n2c(SCc3ccc(C#N)cc3)nnc2-c2ccccn2)cc1`, the inhibition is 2.2% (inactive).

On to `Cc1oc(-c2ccc3c(c2)OCCO3)cc1C(=O)NCC(=O)O`, for which the inhibition is -22.5% (inactive).

For the compound `O=C1CCCCC1Sc1nnc(-c2ccc3c(c2)OCO3)o1` (stereo unspecified), the inhibition is 87.4% (active).

As to `O=C(CCl)N(c1ccccc1)C1CCS(=O)(=O)C1` (stereo unspecified), the inhibition was 93.2% (active).

`O=C(O)c1cc(-c2ccco2)nc2cc3ccccc3cc12`: the inhibition was -6.3% (inactive).

Turning to `Clc1nc(Oc2ccccc2)nc(-c2cn(-c3ccccc3)c3ccccc23)n1`, the inhibition is -9.4% (inactive).

Regarding `COc1ccc2c(c1OC)C(=O)N(c1ncn[nH]1)C2`, the inhibition was -15.4% (inactive).

In the case of `COc1ccc(/C=N/NC(=O)c2c(-c3ccccc3)noc2C)cc1[N+](=O)[O-]`, the inhibition is -15.9% (inactive).

For `Cc1occc1C(=O)Nc1ccc2ccccc2c1`, the inhibition is -121% (inactive).

With `COc1ccc(-c2noc(C3CCCN(C(=O)c4cccc(F)c4)C3)n2)cc1` (stereo unspecified), the inhibition is -12.2% (inactive).

With `CCC(=O)c1cccc2c1N=CC1=C(CC(C)(C)CC1=O)N2`, the inhibition is -20.6% (inactive).

Regarding `COc1ccc(-c2cn3c4c(sc3n2)CCCC4)cc1`, the inhibition is 1.4% (inactive).

As to `O=C(COC(=O)CNC(=O)c1ccc(Cl)cc1)Nc1cccc(S(=O)(=O)N2CCCC2)c1`, the inhibition was 6.6% (inactive).

For the compound `COCCC(=O)N1CCC(Oc2ccc(C(=O)N3C[C@@H](C)O[C@@H](C)C3)cc2)CC1`, the inhibition was -23.9% (inactive).

In the case of `O=C1N/C(=N\c2ccccn2)SC1Cc1ccc(Cl)cc1` (stereo unspecified), the inhibition is 103% (active).

As to `COc1ccc(C(=O)/C=C/C(=O)N(CC(=O)NC2CCCCC2)Cc2cccs2)c(O)c1`, the inhibition was 36.2% (inactive).

Turning to `CN(C)C(=O)c1ccc(NS(=O)(=O)c2ccc3c(c2)OCCO3)cc1`, the inhibition is -34.8% (inactive).

`COc1ccc(-c2nc(C)ncc2-c2ccc(Cl)cc2)c(O)c1`: the inhibition was 5.6% (inactive).

Turning to `CC(=O)c1ccc(S(=O)c2ccccc2)cc1` (stereo unspecified), the inhibition was -22.4% (inactive).

In the case of `O=[N+]([O-])c1cc(/C=N/O)ccc1Sc1ccccc1`, the inhibition is 8.1% (inactive).

For the compound `COc1ccccc1-c1nc(C#N)c(N2CCN(c3ccccc3)CC2)o1`, the inhibition is -2.9% (inactive).

As to `COc1ccc(C(=O)NNC(=O)Nc2ccc(C)cc2)cc1`, the inhibition was -1.6% (inactive).

Regarding `O=C(CCl)N1CCN2C(=O)c3ccccc3C12c1ccc(Cl)cc1` (stereo unspecified), the inhibition was 87.1% (active).

With `COc1cc(/C=C/C(=O)O)cc(S(=O)(=O)N2CCc3ccccc3C2)c1OC`, the inhibition is -13.2% (inactive).

On to `CN(C)c1ccc(-n2cccc2/C=C/[N+](=O)[O-])cc1`, for which the inhibition was -0.1% (inactive).

Consider `Cc1ccc(C)c(NC(=O)CSc2nnc([C@@H]3CCCN3C(=O)OC(C)(C)C)o2)c1`, for which the inhibition was 9.1% (inactive).

In the case of `COc1ccccc1NC(=S)N(CCN1CCOCC1)Cc1ccccc1F`, the inhibition is -31.9% (inactive).

In the case of `Cc1[nH]nc2c1C(c1cccnc1)N(c1ccc(Br)cc1)C2=O` (stereo unspecified), the inhibition was 43.6% (active).

On to `CN(C)c1ccc(C(=O)Nc2nc3c(s2)CCCC3)cc1`, for which the inhibition is 25.6% (inactive).

As to `Cc1ccc2ncnc(Nc3cccc([N+](=O)[O-])c3)c2c1`, the inhibition was 13.8% (inactive).

Consider `O=C(OCc1nc2ccccc2s1)c1ccc([N+](=O)[O-])o1`, for which the inhibition is -43.7% (inactive).

In the case of `CCOC(=O)c1cccc(NC(=O)Nc2ccc(OCC)cc2)c1`, the inhibition is -13.8% (inactive).

For `Cc1ccc(-c2nc3n(n2)Cc2ccccc2-3)cc1`, the inhibition was -27.4% (inactive).

Regarding `CCOCc1c(C(=O)NC2=Nc3ccccc3NC(CC)=C2C(=O)OCC)oc2ccccc12`, the inhibition was 4.5% (inactive).

With `CC(=O)c1c(-c2ccccc2)[nH]c2ccccc12`, the inhibition was 5.8% (inactive).

For `CN(CCCNC(=O)Cn1c(=O)c2cccn2c2ccccc21)Cc1ccccc1`, the inhibition was -17.1% (inactive).

In the case of `CC(=O)Nc1nonc1NC(=O)CSc1ccccn1`, the inhibition is 2.6% (inactive).

In the case of `CCOC(=O)N1CCN(C(=O)c2ccc(Cn3c(=S)[nH]c4cc(OCC)c(OCC)cc4c3=O)cc2)CC1`, the inhibition is 19.9% (inactive).

In the case of `COc1ccc(/C(C)=N/NC(=O)c2sccc2-n2cccc2)cc1`, the inhibition was -58.2% (inactive).

For `CN(C(=O)n1cnc2ccccc21)c1ccccc1`, the inhibition was -29.2% (inactive).

For `CCOc1ccc(NC(=O)C2CC(=O)N(C)C(=Nc3ccc4c(c3)OCO4)S2)cc1` (stereo unspecified), the inhibition was -34.5% (inactive).

For `FC(F)(F)c1cc(-c2ccccc2)nc(N2CCCCC2)n1`, the inhibition is 8.3% (inactive).

In the case of `O=C(CNc1ccc2ccccc2c1)N/N=C/c1ccc([N+](=O)[O-])o1`, the inhibition is -5% (inactive).

On to `Cc1ccc(C(=O)NCc2nnc(SCC(=O)NC(C)c3ccccc3)n2C)cc1` (stereo unspecified), for which the inhibition was -35.4% (inactive).
